Assay [1] has as its target 6-phosphogluconate dehydrogenase, decarboxylating (Homo sapiens) (UniProt P52209). The assay can be described thus: inhibition of human phosphogluconate dehydrogenase – biochemical, recombinant enzyme, NADPH absorbance, primary screen (AID 1159550;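 active means at least 20% inhibition of 6-phosphogluconate dehydrogenase activity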). As to conditions: recombinant 6PGD, NADPH absorbance 341 nm; at 10 µM; stronger effect = higher value.
Assay [2] in a line: signal quenchers or enhancers, Cy5 substrate/SSB – biochemical, NIH Clinical Collection, E. coli SSB, artefact control for HCV NS3 helicase inhibitor project (AID 743268; call rule not given here). As to conditions: Cy5-oligo bound E. coli SSB, fluorescence interference.
For assay [3], the system named is Hepatitis C virus NS3 helicase. Kind of assay: blockers of NS3h binding to DNA – biochemical, fluorescence polarization, NIH Clinical Collection, primary screen (AID 743270; call rule not given here). The conditions noted are these: NS3 helicase binding to Cy5-dT15 DNA, stronger effect = higher value, concentration not given here.
The target in assay [4] is Single-stranded DNA-binding protein (Escherichia coli (strain K12)) (UniProt P0AGE0). The assay can be described thus: SSB-ssDNA binding inhibitors – biochemical, fluorescence polarization, NIH Clinical Collection, counter-screen for HCV NS3 helicase inhibitor project (AID 743271; in the data active means inhibition above about 28%). As to conditions: E. coli SSB-DNA binding, stronger effect = higher value, concentration not given here. Background: Polarisation of emitted light reports the rotation of a fluorescent probe.

A short description of assay [5]: compounds distorting NS3 helicase fluorescence signal – biochemical, NIH Clinical Collection, artefact control for HCV NS3 helicase inhibitor project (AID 743272; call rule not given here;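 further: HCV NS3 helicase with a Cy5 labelled single stranded DNA probe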). As to conditions: fluorescence interference counterscreen, HCV NS3 helicase assay; stronger effect = lower value. In general terms: The purpose of a counterscreen is to sort out artefacts and off-target activity.

Assay [6] is described as follows: modulation of C. elegans fzo-1 (AID 1259413; call rule not given here;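 further: fzo-1 mutant C. elegans worms in liquid wells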). The conditions noted are these: C. elegans fzo-1 modulator screen, mean read-out; stronger effect = higher value.
Assay [7] can be described thus: EMT-state selective cytotoxicity in co-culture – imaging, PC-3E GFP, TEM4-18 mCherry, primary screen (AID 1345086;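 active means compounds killing one labelled cell type while sparing the other, by normalised counts and ratio limits, not self-fluorescent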;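 on all read-outs here: cells exposed to compound for 72 h before imaging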;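 on red/green cell ratio (normalised): normalised mesenchymal count divided by normalised epithelial count so high means epithelial killing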). The conditions noted are these: PC-3E GFP / TEM4-18 mCherry co-culture, imaging cell counts, at 1 µM; for red/green cell ratio (normalised): actives lie on both sides, counts scaled to control wells, 1 = unselective.
Assay [8] can be described thus: MELAS cybrid and Rieske KO viability enhancers – cell-based, MELAS cybrids, Rieske KO mouse fibroblasts, CellTiter-Glo, primary screen (AID 1508586;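 active means mean z-score across replicates of 1.96 or higher in either the MELAS or the Rieske mutant cell line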;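 further: z relative to plate mean and SD of compound and empty wells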). The conditions noted are these: low glucose. (In ATP-based viability assays light output follows the ATP content of the culture.)
Assay [9] has as its target NAD(+) hydrolase SARM1 (Homo sapiens) (UniProt Q6SZW1). The assay can be described thus: blocking NAD cleavage by SARM1 SAM-TIR – cell lysate, NAD-Glo luminescence (AID 1508614;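 active means compound whose remaining NAD level is above about 45 nM, limit read from the data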). As to conditions: SAM-TIR HEK293T lysate NADase, at 1 µM, stronger effect = higher value.
Assay [10] concerns the target Mitogen-activated protein kinase 7 (Homo sapiens) (UniProt Q13164). The assay can be described thus: Gal4-ERK5 driven luciferase induction – cell-based, HTS, primary screen (AID 1508626;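 active means luciferase signal above three times the same-plate solvent-only control wells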;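 further: luciferase driven by Gal4-ERK5 fusion binding five Gal4 sites before minimal TATA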). As to conditions: HeLa Gal4-ERK5 transactivation, 18 h, at 5 µM, stronger effect = higher value.
The nature of assay [11]: galactose survival enhancers in mitochondrial complex I cybrids – cell-based, galactose medium, ATP luminescence, primary screen (AID 1645843;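 active means z-score of at least 1.8 in each of two replicates, scored against plate mean and spread of sample wells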;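 further: positive z means more ATP and so rescue of galactose-driven cybrid death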). The conditions noted are these: complex I mutant cybrid cells, 72 h, stronger effect = higher value.
The subject of another assay is F380Y. The assay can be described thus: BK channel mutant inhibitors and activators – cell-based, U2OS BacMam, thallium flux, beta subunits, selectivity assay, profiling panel (AID 1259406).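 Further: initial slope of Thallos dye fluorescence rise after thallium is added; log ratio against the mean of 0.3% DMSO vehicle wells on the same plate.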 The conditions noted are these: U2OS BacMam BK variants, at 30 µM.
In another assay the test system is F380Y/beta2Delta. Described as above. The conditions noted are these: U2OS BacMam BK variants, at 30 µM.
Assay [12] deals with Calcium-activated potassium channel subunit alpha-1 (Homo sapiens) + Leucine-rich repeat-containing protein 26 (Homo sapiens) (UniProt Q12791+Q2I0M4). The assay is described as above. The conditions noted are these: U2OS BacMam BK variants, F380Y/Slo1WT/gamma1, at 30 µM.
Another assay concerns R275C. Described as above. As to conditions: U2OS BacMam BK variants, at 30 µM.
The subject of the next assay is R275C/beta1. Described as above. As to conditions: U2OS BacMam BK variants, at 30 µM.
The next assay deals with R275C/beta2Delta. The description is as above. As to conditions: U2OS BacMam BK variants, at 30 µM.
Assay [13] can be described thus: P. berghei load reduction in hepatocytes – cell-based, HepG2, luciferase luminescence, HepG2 viability, primary screen (AID 624349; in the data active means parasite load remaining mostly below about 12%, no sharp cut-off; inactive means mostly above about 10%;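 further: 100% = mean of DMSO negative control wells on the same plate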). As to conditions: P. berghei liver stage in HepG2, luciferase luminescence, concentration not given here; parasite load remaining: stronger effect = lower value; viability: measured here: HepG2 viability without parasites.
A short description of assay [14]: viability loss with induced miR-34 in A549 – imaging, A549 dox-inducible miR-34, nuclei and caspase counts, primary screen (AID 1347080;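 active means compounds whose cell count with miR-34 switched on is under 0.7 times the count with it off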). As to conditions: A549 miR-34 inducible, Hoechst nuclei count, 48 h.
The mark [15] stands for this setting: measured here: epithelial PC-3E GFP cell survival.
[16] abbreviates: measured here: mesenchymal TEM4-18 mCherry cell survival.
Setting [17] is: MELAS cybrid survival, CellTiter-Glo 48 h, stronger effect = higher value.
Setting [18] is: Rieske KO mouse fibroblast survival, CellTiter-Glo 72 h.

Consider seven molecules from PubChem BioAssay.

“And” between values parts separate entries of the source, which are not always exact repeats. Identical values can stand only once. The source made the active and inactive calls.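 How the source made its calls, unless noted: active means thallium flux through the channel raised or lowered by more than 3 SD from vehicle-only wells, actives on both sides; inactive means the rest.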

Chain of 6-phosphogluconate dehydrogenase, decarboxylating (Homo sapiens) (P52209 whole entry, looked up): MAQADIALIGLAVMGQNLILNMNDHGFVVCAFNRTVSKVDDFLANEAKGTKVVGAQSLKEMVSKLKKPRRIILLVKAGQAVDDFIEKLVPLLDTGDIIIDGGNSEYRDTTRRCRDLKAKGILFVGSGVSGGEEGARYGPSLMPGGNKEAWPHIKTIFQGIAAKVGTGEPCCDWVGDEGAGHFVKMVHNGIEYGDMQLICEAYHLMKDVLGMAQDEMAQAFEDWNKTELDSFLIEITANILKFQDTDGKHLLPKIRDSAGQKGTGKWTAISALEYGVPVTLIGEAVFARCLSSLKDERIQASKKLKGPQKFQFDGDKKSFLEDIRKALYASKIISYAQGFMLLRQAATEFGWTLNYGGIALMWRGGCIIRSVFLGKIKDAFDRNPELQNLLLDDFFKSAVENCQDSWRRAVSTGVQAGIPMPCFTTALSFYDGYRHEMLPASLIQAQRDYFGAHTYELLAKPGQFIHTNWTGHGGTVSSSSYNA
Chain of Calcium-activated potassium channel subunit alpha-1 (Homo sapiens) + Leucine-rich repeat-containing protein 26 (Homo sapiens) (Q2I0M4 whole entry, looked up, one chain of several): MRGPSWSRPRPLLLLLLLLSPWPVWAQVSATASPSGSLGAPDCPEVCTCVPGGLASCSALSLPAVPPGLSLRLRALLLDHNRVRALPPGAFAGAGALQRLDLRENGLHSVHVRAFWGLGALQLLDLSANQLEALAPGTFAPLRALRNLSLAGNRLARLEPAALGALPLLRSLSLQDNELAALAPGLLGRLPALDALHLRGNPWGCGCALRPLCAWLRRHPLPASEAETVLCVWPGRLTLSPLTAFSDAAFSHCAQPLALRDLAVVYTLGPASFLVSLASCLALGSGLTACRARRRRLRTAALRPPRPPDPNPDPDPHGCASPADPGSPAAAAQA
Chain of Mitogen-activated protein kinase 7 (Homo sapiens) (Q13164 whole entry, looked up, the tested form may be a part): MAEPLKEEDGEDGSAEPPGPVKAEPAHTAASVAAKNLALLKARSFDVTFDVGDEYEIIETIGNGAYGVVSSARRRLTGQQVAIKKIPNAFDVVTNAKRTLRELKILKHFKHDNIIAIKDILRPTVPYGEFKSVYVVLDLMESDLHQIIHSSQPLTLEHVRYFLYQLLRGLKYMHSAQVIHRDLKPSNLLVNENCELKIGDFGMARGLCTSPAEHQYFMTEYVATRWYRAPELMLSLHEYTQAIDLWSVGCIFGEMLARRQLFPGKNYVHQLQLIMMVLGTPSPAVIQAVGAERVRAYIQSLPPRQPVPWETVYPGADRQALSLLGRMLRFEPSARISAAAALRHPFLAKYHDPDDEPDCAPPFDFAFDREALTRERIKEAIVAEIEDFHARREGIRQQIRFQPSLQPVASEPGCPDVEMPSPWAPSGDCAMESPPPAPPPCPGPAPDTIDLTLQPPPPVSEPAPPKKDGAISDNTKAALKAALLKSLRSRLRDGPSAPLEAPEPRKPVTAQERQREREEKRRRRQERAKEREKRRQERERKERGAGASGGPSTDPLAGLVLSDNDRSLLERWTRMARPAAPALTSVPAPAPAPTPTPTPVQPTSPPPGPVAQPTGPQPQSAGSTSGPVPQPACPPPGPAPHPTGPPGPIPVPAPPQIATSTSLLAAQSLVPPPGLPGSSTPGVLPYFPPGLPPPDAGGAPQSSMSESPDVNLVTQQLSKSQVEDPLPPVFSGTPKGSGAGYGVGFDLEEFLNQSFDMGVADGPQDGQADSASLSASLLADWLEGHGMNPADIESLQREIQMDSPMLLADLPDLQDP
Chain of NAD(+) hydrolase SARM1 (Homo sapiens) (Q6SZW1 whole entry, looked up, the tested form may be a part): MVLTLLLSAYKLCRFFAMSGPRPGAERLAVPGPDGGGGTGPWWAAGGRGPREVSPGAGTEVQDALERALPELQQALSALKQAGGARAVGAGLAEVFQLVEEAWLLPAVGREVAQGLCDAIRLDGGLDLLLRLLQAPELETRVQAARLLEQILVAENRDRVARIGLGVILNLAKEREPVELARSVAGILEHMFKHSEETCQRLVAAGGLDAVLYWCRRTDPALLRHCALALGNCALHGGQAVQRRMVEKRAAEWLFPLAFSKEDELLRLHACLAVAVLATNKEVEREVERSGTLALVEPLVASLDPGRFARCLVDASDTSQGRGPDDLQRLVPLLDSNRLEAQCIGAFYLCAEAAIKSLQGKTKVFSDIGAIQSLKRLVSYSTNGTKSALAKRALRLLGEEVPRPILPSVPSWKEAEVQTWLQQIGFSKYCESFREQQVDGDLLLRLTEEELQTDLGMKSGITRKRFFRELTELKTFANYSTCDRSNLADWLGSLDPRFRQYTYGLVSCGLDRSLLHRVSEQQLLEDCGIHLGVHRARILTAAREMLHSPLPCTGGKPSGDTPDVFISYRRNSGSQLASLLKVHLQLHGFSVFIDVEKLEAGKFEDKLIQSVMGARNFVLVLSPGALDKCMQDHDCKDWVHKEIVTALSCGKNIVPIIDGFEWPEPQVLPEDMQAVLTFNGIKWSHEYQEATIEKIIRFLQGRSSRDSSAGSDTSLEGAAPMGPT

For orientation: inhibition means the drop in the measured response relative to a control, in per cent. Take `COc1cc2c(cc1OC)[C@H]1Cc3ccc(OC)c(OC)c3CN1CC2`: the inhibition in assay [1] was 6.86% (inactive).
In the case of `CC1=C(/C=C/C(C)=C/C=C/C(C)=C\C(=O)O)C(C)(C)CCC1`, the fluorescence ratio in [2] is 1.01 (inactive); in [5] it was 0.99 (inactive). In addition, the inhibition was 0.45% (inactive) in [3], -1.24% (inactive) in assay [4] and 16.8% (inactive) in [1]. Besides, the mean signal in [6] was 236 (inactive). In assay [7], the red/green cell ratio (normalised) is 1.29 (inactive). The results for the normalised cell number in [7] (setting [15]) and in [7] (setting [16]) were 0.91 and 1.18, respectively. Further, the z-score in [8] (setting [17]) was -0.17 (inactive); in assay [8] (setting [18]) it was -0.281; in [11] it was 1.53 (inactive) and -0.905 (inactive). The remaining NAD in [9] is 10 nM (inactive). In addition, in assay [10], the luciferase signal was 48 AU (inactive). Further, the log fold change Tl+ flux with F380Y was -0.00963 (inactive); with F380Y/beta2Delta it was 0.000191 (inactive); in [12], -0.0907 (active); in the assay on R275C, -0.0306 (inactive); with R275C/beta1, -0.0172 (inactive); with R275C/beta2Delta it was 0.0302 (inactive).
Turning to `CS(=O)(=O)c1ccc(C2=C(c3ccccc3)C(=O)OC2)cc1`, the fluorescence ratio in [2] was 1.03 (inactive); in assay [5], 0.97 (inactive). Also, the inhibition in assay [3] is 3.56% (inactive); in [4], 1.44% (inactive); in [1], -26.3% (inactive). The mean signal in assay [6] is 215 (inactive). Also, the red/green cell ratio (normalised) in assay [7] is 0.98 (inactive). The normalised cell number in assay [7] (setting [15]) turned out to be 0.93; in assay [7] (setting [16]), 0.92. The z-score in assay [8] (setting [17]) is -0.068 (inactive) and 0.18 (inactive) and -0.373 (inactive); in assay [8] (setting [18]), -0.00526 and -0.204 and -0.438; in assay [11] it was 0.26 (inactive) and 0.525 (inactive). Moreover, the remaining NAD in [9] was 10 nM (inactive). In assay [10], the luciferase signal was 192 AU (inactive). For the same molecule, the log fold change Tl+ flux in the assay with F380Y is 0.0227 (inactive); with F380Y/beta2Delta, 0.00326 (inactive); in assay [12], 0.022 (inactive); in the assay on R275C, -0.068 (inactive); with R275C/beta1, 0.023 (inactive); with R275C/beta2Delta it was 0.00437 (inactive).
A word on the viability: it is a read-out of living cells in per cent, often relative to untreated cells. For the molecule `Cc1cccc(C)c1NC(=O)C1CCCCN1C` (stereo not given), the parasite load remaining in assay [13] was 174% (inactive) and 77.7% (inactive) and 69.1% (inactive). For the same molecule, in assay [13], the viability was 85.7% and 198% and 72.6%. For the same molecule, the fluorescence ratio in assay [2] is 0.96 (inactive); in assay [5], 0.95 (inactive). In addition, the inhibition in assay [3] is -2.84% (inactive); in assay [4] it was 1.97% (inactive); in assay [1], 10.7% (inactive). Moreover, in assay [6], the mean signal was 253 (inactive). Also, the red/green cell ratio (normalised) in assay [7] was 1.21 (inactive). For the same molecule, the normalised cell number in assay [7] (setting [15]) was 1.19; in [7] (setting [16]), 1.44. The fold change was 0.977 (inactive) and 0.928 (inactive) and 0.875 (inactive) in [14] (stronger effect = lower value, cell number ratio, induced over uninduced); 1.53 and 0.775 and 2.13 in assay [14] (measured here: relative caspase fold change +Dox/-Dox). The cell count in [14] (measured here: total cells with miR-34 induction, stronger effect = lower value) is 8050 and 8030 and 11600; in [14] (measured here: total cells without miR-34 induction) it was 8240 and 8660 and 13200. Also, the z-score in assay [8] (setting [17]) was -0.27 (inactive) and -0.937 (inactive); in assay [8] (setting [18]), -0.166 and -1.35; in [11], 0.56 (inactive). Besides, in assay [9], the remaining NAD is 10 nM (inactive). Besides, the luciferase signal in assay [10] was 68 AU (inactive). The log fold change Tl+ flux is 0.0251 (inactive) with F380Y; 0.00729 (inactive) with F380Y/beta2Delta; 0.0131 (inactive) in assay [12]; -0.0395 (inactive) in the assay with R275C; -0.0108 (inactive) with R275C/beta1; 0.00999 (inactive) with R275C/beta2Delta.
In the case of `CC1(C)C(=O)CC[C@@]2(C)C1C[C@@H](O)[C@@]1(C)C3=CC(=O)O[C@@H](c4ccoc4)[C@]3(C)CCC21` (stereo not given in full), the inhibition in assay [1] is -10.8% (inactive).
In the case of `CCOC(=O)C1(O)Oc2cc(OC)cc(OC)c2C(=O)C1c1ccccc1` (stereo not given), in assay [1], the inhibition was -4.01% (inactive).
Regarding `CC(=O)c1cc2c(cc1O)OC(C)(C)C=C2`, the inhibition in assay [1] is 16.8% (inactive).
